A number with no mark means an inactive call. Inconclusive results are not listed. A call without a number means that no potency is given here. Activity calls are given as the source filed them. Unless noted, calls come from the whole dose curve; as a rule, active = well fitted curve in the direction sought with a large enough effect; inconclusive = small, poorly fitted or top-dose-only effect, or another doubt; inactive = no such curve, though single readings can be large; an effect the other way counts as inactive or inconclusive.
Tests used:
[1] = biological target: Thioredoxin reductase 1, cytoplasmic (Rattus norvegicus) (UniProt O89049); assay: qHTS Assay for Substrates of Mammalian Selenoprotein Thioredoxin Reductase 1 (TrxR1) (AID 488772);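 note: NADPH fluorescence in the first read after selenite addition and not the 8 min delta; series mostly up to about 57 µM; a drop in NADPH fluorescence below the no-compound background marks a TrxR1 substrate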
Chain of Thioredoxin reductase 1, cytoplasmic (Rattus norvegicus) (O89049 whole entry, looked up): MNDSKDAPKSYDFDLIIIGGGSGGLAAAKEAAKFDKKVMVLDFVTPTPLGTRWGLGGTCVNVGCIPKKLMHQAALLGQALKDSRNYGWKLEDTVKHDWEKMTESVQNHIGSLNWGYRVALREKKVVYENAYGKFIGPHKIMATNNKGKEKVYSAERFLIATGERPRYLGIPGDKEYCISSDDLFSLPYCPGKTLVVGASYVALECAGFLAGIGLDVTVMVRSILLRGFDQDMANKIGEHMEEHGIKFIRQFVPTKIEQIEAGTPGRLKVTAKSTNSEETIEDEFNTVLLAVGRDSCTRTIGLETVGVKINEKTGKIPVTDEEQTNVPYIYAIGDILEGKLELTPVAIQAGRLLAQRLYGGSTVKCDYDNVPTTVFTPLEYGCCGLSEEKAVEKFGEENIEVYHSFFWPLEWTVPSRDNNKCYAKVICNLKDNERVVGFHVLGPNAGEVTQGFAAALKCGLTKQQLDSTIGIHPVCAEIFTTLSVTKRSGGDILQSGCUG
How it was run: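 Quantitative HTS in Tris-HCl buffer at pH 7.5 with EDTA and Tween-20, using rat TrxR1, 400 uM NADPH and 400 uM selenite (final). A fall in initial NADPH fluorescence relative to background marked substrate behaviour.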

[2] = biological target: Flap endonuclease 1 (Homo sapiens) (UniProt P39748); assay: qHTS Validation Assay for the Inhibitors of Human Flap endonuclease 1 (FEN1) (AID 488816)
Chain of Flap endonuclease 1 (Homo sapiens) (P39748 whole entry, looked up): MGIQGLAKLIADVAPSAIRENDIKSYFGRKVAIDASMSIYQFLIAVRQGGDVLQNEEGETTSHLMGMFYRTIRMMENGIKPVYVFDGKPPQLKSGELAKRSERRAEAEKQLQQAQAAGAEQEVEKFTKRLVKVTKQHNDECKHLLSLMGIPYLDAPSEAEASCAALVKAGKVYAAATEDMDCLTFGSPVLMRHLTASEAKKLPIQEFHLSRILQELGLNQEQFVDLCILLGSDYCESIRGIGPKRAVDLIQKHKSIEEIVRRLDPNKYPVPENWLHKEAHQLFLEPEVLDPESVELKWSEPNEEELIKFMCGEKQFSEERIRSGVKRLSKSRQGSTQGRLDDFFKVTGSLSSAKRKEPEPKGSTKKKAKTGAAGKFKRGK
How it was run: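 Readings taken at 0 and 15 min after starting the reaction with 50 nM (final) substrate supplied the signal. Compounds had first sat with 10 nM FEN1 reagent for 15 min at room temperature. Values come from Hill-equation concentration-response fits.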

[3] = biological target: M-phase phosphoprotein 8 (Homo sapiens) (UniProt Q99549); assay: qHTS Validation Assay for Inhibitors for MPP8 Chromodomain Interactions with Methylated Histone Tails (AID 488949); note: top concentration of the series differs between compounds; nearly all actives have a fitted effect of over 55% in size
Chain of M-phase phosphoprotein 8 (Homo sapiens) (Q99549 whole entry, looked up): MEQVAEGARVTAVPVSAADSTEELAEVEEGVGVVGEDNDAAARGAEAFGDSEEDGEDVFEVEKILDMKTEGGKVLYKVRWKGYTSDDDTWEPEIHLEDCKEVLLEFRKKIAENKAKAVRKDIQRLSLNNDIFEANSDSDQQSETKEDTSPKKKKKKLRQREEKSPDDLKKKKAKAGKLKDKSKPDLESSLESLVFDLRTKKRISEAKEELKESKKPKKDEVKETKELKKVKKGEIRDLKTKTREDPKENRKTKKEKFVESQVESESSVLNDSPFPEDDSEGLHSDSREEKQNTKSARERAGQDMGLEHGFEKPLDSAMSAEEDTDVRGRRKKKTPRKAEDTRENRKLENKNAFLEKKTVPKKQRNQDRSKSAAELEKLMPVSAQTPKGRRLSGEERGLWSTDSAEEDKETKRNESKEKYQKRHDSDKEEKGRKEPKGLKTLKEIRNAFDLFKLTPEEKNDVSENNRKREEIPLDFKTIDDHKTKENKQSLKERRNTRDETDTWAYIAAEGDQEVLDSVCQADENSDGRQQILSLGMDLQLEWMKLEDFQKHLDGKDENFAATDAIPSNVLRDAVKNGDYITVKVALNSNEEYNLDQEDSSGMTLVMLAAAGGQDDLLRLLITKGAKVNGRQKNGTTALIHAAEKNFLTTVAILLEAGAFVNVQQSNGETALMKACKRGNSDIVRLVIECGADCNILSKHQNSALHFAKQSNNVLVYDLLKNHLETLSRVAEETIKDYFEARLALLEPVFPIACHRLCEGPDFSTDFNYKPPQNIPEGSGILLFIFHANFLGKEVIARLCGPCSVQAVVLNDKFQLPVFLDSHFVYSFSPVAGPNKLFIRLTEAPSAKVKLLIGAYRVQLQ
How it was run: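 MPP8 (50 nM) was pre-bound to 50 nM biotinylated H3(1-18)K9me3 peptide in PBS pH 7.4 with 0.01% Tween-20. Compounds were then added for 30 min at room temperature, and complex disruption was read by AlphaScreen with streptavidin donor and nickel-chelate acceptor beads.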

[4] = biological target: Chromobox protein homolog 1 (Homo sapiens) (UniProt P83916); assay: qHTS Validation Assay for Inhibitors of HP1-beta Chromodomain Interactions with Methylated Histone Tails (AID 488953); note: nearly all actives have a fitted effect of over 50% in size; note: potency is the fitted concentration of half-maximal effect
How it was run: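 50 nM HP1-beta + 50 nM biotin-H3(1-18)K9me3, PBS pH 7.4, 0.01% Tween-20, 30 min RT; compound added, 30 min RT; AlphaScreen beads 10 ug/mL final, 30 min dark; luminescence read.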

[5] = biological target: Methanococcus maripaludis chaperonin (MmCpn) (UniProt Q6LX38); assay: High-Throughput Screening for Modulators of Cytosolic Chaperonin Activity: MmCpn Primary Screen (AID 488978);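 note: 50 nM MmCpn enzyme hydrolysing 30 µM ATP at 37 °C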
Chain of Methanococcus maripaludis chaperonin (MmCpn) (Q6LX38 1-543): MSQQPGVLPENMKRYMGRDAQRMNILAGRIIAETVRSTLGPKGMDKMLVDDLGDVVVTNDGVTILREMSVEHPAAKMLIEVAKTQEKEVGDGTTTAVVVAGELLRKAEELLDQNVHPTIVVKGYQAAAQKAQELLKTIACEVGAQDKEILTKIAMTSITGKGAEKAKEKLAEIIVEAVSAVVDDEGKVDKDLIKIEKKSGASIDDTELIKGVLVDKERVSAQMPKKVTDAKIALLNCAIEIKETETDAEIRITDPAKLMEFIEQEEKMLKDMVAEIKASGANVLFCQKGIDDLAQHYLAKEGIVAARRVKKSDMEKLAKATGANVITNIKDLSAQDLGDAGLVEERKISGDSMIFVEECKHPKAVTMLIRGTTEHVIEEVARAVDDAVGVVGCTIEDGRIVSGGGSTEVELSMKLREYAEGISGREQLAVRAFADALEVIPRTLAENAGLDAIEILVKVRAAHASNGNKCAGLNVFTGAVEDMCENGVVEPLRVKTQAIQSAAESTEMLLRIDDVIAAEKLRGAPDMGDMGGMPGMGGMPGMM
How it was run: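 MmCpn at 50 nM final was preincubated 5 min at RT with compound. ATP was then added at 30 uM final for 10 min at 37 C. ADP formed was detected by Transcreener HTRF (665/590 nm).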

[6] = biological target: Transient receptor potential cation channel subfamily V member 1 (Homo sapiens) (UniProt Q8NER1); assay: HTS Assay for Compounds that Act as Enhancers of the Vanilloid Receptor 1 (AID 488979)
Chain of Transient receptor potential cation channel subfamily V member 1 (Homo sapiens) (Q8NER1 whole entry, looked up): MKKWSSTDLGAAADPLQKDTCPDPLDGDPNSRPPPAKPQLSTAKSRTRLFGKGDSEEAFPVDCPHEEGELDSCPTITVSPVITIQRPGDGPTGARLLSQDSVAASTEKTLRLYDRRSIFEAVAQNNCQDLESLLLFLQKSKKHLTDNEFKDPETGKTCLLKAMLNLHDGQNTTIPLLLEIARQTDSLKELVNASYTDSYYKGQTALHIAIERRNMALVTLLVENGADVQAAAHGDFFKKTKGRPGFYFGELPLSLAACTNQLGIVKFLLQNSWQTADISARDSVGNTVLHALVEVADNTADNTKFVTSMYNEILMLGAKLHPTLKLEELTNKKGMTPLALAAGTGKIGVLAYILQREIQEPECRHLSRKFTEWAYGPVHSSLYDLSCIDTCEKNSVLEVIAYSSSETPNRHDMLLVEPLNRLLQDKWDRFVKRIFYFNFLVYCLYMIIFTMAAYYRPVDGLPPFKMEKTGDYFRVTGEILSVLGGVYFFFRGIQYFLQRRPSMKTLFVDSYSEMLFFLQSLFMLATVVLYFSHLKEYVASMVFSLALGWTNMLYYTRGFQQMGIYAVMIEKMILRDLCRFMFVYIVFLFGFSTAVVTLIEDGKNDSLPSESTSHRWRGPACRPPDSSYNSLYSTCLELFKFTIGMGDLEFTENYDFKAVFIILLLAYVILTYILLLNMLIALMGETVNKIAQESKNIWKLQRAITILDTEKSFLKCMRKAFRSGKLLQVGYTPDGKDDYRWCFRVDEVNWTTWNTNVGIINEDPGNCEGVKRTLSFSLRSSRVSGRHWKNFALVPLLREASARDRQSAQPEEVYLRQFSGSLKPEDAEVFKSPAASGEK
How it was run: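 Calcium influx kinetics via Fluo-8 (480/520 nm) in TRPV1-expressing cells, 2000/well cultured overnight at 35.5C. Compound-alone read 3 min (agonist phase), followed by EC20 capsaicin challenge for 2 min (enhancer phase).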

[7] = biological target: Thyrotropin receptor (Homo sapiens) (UniProt P16473); assay: qHTS Assay for Antagonists of the Thyroid Stimulating Hormone Receptor (AID 488980); note: series mostly up to about 58 µM
How it was run: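 TSHR-transfected HEK293 cells (2000/well) in HEPES-buffered HBSS with 70 uM RO 20-1724 were stimulated with 4 nM TSH (EC80, final) in the presence of compound. cAMP was measured by HTRF competition after lysis and 30 min at RT.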

[8] = biological target: D(1A) dopamine receptor (Homo sapiens) (UniProt P21728); assay: HTS Assay for Allosteric Agonists of the Human D1 Dopamine Receptor: Primary Screen for Agonists (AID 488981)
Chain of D(1A) dopamine receptor (Homo sapiens) (P21728 whole entry, looked up): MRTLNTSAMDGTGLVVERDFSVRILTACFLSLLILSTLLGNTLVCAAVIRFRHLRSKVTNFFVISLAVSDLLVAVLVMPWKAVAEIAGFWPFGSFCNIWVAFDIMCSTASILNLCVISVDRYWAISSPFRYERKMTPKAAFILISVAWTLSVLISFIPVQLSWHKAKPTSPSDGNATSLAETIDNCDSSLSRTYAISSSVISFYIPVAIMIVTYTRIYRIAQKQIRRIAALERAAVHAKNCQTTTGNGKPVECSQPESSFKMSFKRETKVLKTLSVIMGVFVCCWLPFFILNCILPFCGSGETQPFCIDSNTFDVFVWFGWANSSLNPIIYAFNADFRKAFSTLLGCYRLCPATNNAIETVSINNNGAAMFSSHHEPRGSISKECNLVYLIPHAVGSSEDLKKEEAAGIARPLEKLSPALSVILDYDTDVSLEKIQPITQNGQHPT
How it was run: (§1)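 Calcium flux in an inducible, force-coupled HEK293 Trex D1 line (overnight at 30 C): agonist mode is the 180 s kinetic read after compound; potentiator mode is the following 180 s read after dopamine at EC20.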

[9] = biological target: D(1A) dopamine receptor (Homo sapiens) (UniProt P21728); assay: HTS Assay for Allosteric Agonists of the Human D1 Dopamine Receptor: Primary Screen for Potentiators (AID 488982)
How it was run: as §1

[10] = biological target: D(1A) dopamine receptor (Homo sapiens) (UniProt P21728); assay: HTS Assay for Allosteric Agonists of the Human D1 Dopamine Receptor: Primary Screen for Antagonists (AID 488983);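 note: calcium flux response to an EC80 dopamine challenge measured with no-wash dye; nearly all actives have a fitted effect of over 65% in size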
How it was run: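 Cells are induced with tetracycline and incubated overnight at 30 C, then loaded with calcium dye for 30 to 90 minutes at room temperature. Compound addition is followed by a 180 s read, then an EC80 dopamine addition and another 180 s read.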

[11] = biological target: ATP-dependent 6-phosphofructokinase (Trypanosoma brucei brucei) (UniProt O15648); assay: qHTS Assay to Find Inhibitors of T. brucei phosphofructokinase: hit validation (AID 492961);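 note: luminescence reports ADP formed as PFK phosphorylates fructose-6-phosphate with ATP; series mostly up to about 51 µM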
Chain of ATP-dependent 6-phosphofructokinase (Trypanosoma brucei brucei) (O15648 whole entry, looked up): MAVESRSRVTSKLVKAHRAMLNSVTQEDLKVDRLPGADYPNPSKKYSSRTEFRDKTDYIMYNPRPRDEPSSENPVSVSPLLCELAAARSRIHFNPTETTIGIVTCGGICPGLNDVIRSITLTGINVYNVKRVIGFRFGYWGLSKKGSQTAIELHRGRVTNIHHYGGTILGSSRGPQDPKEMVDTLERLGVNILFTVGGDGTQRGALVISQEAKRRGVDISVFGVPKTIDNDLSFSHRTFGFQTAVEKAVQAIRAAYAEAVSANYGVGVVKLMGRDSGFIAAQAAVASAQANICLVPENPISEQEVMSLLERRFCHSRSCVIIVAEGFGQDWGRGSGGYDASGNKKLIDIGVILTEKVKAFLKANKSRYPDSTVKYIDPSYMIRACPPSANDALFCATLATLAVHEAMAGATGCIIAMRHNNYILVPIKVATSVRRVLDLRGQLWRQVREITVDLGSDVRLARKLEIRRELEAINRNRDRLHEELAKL
How it was run: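 Measures ADP output of PFK (1.25 nM) at 0.1 mM ATP, 0.5 mM F6P, pH 8.0 TEA buffer with 5 mM MgCl2. No-enzyme wells define full inhibition; uninhibited enzyme wells define zero.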

[12] = Validation screen for small molecules that induce genotoxicity in human embryonic kidney (HEK293T) cells expressing luciferase-tagged ELG1 (AID 493106)
How it was run: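 Luminescence from an ELG1-luciferase fusion serves as the read-out, rising when genetic stress elevates ELG1 protein. HEK293T reporter cells (2,000 per well) received 23 nL compound, incubated 16 hr at 37 °C, then ONE-Glo for 30 min at room temperature.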

[13] = biological target: ATPase family AAA domain-containing protein 5 (Homo sapiens) (UniProt Q96QE3); assay: Validation screen for small molecules that inhibit ELG1-dependent DNA repair in human embryonic kidney (HEK293T) cells expressing luciferase-tagged ELG1 (AID 493107);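 note: cells co-treated with the DNA-damaging agent 5-fluorouridine alongside compound; series mostly up to about 46 µM; inhibitors lower the ELG1-luciferase luminescence signal; nearly all actives have a fitted effect of over 70% in size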
How it was run: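 Luminescence from ONE-Glo, developed 30 min at room temperature, served as read-out of ELG1-luciferase levels. Beforehand, reporter HEK293T cells received 5-fluorouridine plus test compound for 16 hr at 37 °C.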

[14] = biological target: Thyrotropin-releasing hormone receptor (Homo sapiens) (UniProt P34981); assay: qHTS for Small Molecule Agonists and Allosteric Enhancers of Human TRH Receptor: Validation Screen for Agonists (AID 493127;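 active = calcium activation more than 3 SD above the typical response in the agonist read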;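 note: intracellular calcium rise by fluo-8 fluorescence before TRH EC20 addition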); conditions: TRH receptor agonist cell assay; at 2 µM; stronger effect = higher value
How it was run: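 Cells 2000/well, 10% FCS, 18 h 33.5C/5% CO2 → fluo-8 Ca dye, RT 30 min–1.5 h → FDSS baseline 10 × 1 s → compound added → 230 cycles (1 s/cycle) agonist mode. TRH controls.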

[15] = qHTS for Inhibitors of Cell Surface uPA Generation: Validation Assay (AID 493164)
How it was run: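 RAW 264.7 cells (4000/well) were plated overnight, then exposed for 18 h at 37 C, 5% CO2 to compounds in a 7-point 1:5 titration (2.45 nM–38.3 uM final). Intracellular ATP was read by ATP-Lite luminescence.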

[16] = biological target: Galactokinase (Homo sapiens) (UniProt P51570); assay: qHTS Validation Assay for Inhibitors of Human Galactokinase (GALK) (AID 493189)
Chain of Galactokinase (Homo sapiens) (P51570 whole entry, looked up): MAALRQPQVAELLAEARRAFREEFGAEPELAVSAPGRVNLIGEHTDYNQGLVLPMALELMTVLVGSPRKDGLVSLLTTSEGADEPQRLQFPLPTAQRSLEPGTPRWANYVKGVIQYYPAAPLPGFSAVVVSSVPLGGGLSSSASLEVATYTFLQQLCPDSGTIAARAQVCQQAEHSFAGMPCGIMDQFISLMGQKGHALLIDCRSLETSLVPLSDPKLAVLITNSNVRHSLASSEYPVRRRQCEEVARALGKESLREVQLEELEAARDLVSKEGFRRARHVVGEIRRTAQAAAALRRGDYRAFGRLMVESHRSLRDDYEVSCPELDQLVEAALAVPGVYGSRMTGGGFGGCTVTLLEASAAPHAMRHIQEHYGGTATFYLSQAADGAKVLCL
How it was run: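 GALK (5 nM) with 35 uM ATP and 100 uM galactose in HEPES pH 8.0 with MgCl2, NaCl, DTT and BSA. Reaction ran 1 h at room temperature. Residual ATP read by Kinase-Glo Plus luminescence.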

[17] = Validation screen for small molecules that induce DNA re-replication in SW480 colon adenocarcinoma cells (AID 504364)
How it was run: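 250 cells/well; compound pinned in; 48 hr, 37 C, 5% CO2; Hoechst added, 40 min; nuclear fluorescence imaged, 405 ex / 500-530 em; re-replication scored as increase in high-intensity nuclei.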

[18] = biological target: Peptidyl-prolyl cis-trans isomerase NIMA-interacting 1 (Homo sapiens) (UniProt Q13526); assay: qHTS Validation Assay to Find Inhibitors of Pin1 (AID 504536; active = well fitted inhibition curve with a large enough effect in the polarisation, with a control signal flat, not every such curve was filed as active; the % refers to the polarisation)
How it was run: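 Fluorescence polarization competition: compounds (titration) displace HiFluor-488-labeled Pin1-1b peptide from Pin1 (0.3 uM final) in pH 7.5 HEPES buffer with DTT, 10 min at room temperature; %Activity normalized to no-enzyme wells, curves fitted.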

[19] = biological target: phosphoglycerate mutase (Leishmania major) (UniProt Q4Q090); assay: qHTS Validation Assay to Find Inhibitors of Phosphoglycerate Mutase (AID 504548); note: series mostly up to about 58 µM
Chain of phosphoglycerate mutase (Leishmania major) (Q4Q090 1-553): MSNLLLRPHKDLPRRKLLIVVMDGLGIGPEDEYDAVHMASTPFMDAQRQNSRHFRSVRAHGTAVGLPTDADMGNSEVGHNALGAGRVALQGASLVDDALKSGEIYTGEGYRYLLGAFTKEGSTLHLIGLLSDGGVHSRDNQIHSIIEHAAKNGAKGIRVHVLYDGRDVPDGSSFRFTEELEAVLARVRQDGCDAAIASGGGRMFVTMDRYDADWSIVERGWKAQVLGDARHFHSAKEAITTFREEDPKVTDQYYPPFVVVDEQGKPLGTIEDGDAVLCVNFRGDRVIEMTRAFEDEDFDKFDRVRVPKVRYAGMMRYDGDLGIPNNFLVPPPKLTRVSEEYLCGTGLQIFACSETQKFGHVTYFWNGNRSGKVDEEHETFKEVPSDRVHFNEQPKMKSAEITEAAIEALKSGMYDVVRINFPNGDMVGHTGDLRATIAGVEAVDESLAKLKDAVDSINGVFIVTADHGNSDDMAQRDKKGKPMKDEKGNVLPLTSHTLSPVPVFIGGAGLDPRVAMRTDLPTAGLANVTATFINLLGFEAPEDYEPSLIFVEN
How it was run: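 Lm PGAM 1.25nM final; 100 mM TEA pH 7.6, 5 mM MgCl2, 0.01% Tween-20; 45 min RT; Kinase-GloPlus, 10 min; end-point luminescence. Enzyme-free wells as negative controls.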

[20] = biological target: Tyrosyl-DNA phosphodiesterase 1 (Homo sapiens) (UniProt Q9NUW8); assay: Confirmation Assay for Inhibitors of Tyrosyl-DNA Phosphodiesterase (TDP1) (AID 489007); conditions: recombinant human TDP1 enzymatic activity, dose-response; note: potency is the fitted concentration of half-maximal effect; nearly all actives have a fitted effect of over 40% in size
How it was run: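 Tdp1 1 nM + cpd, 15 min RT; add biotin/phosphotyrosine-FITC oligo 15 nM, 5 min RT; add AS donor/acceptor beads 10 ug/ml, 10 min RT; read AlphaScreen. No-enzyme wells = max signal.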

SMILES | outcome [1] | outcome [2] | Potency [3] | Potency [4] | outcome [5] | outcome [6] | outcome [7] | Potency [8] | outcome [9] | outcome [10] | outcome [11] | outcome [12] | outcome [13] | activation [14] | outcome [15] | outcome [16] | outcome [17] | outcome [18] | outcome [19] | Potency [20]
C=C(C)[C@H]1CN[C@H](C(=O)O)[C@H]1CC(=O)O | inactive | inactive | inactive | inactive | inactive | inactive | inactive | inactive | inactive | inactive | inactive | inactive | inactive | 1.12% | inactive | inactive | inactive | inactive | inactive | 
CC(C)N(CCC(C(N)=O)(c1ccccc1)c1ccccn1)C(C)C (stereo not given) | inactive | inactive | inactive | inactive | inactive | inactive | inactive | inactive | inactive | inactive |  | inactive | inactive |  | inactive | inactive | inactive | inactive | inactive | 
COc1ccc2c(c1OC)C(=O)O[C@H]2[C@@H]1c2cc3c(cc2CCN1C)OCO3 | inactive | inactive | inactive | inactive | inactive |  | inactive | inactive | inactive | inactive |  | inactive | inactive |  | inactive |  | inactive | inactive | inactive | 
Clc1ccc(C(c2ccc(Cl)cc2)C(Cl)(Cl)Cl)cc1 |  |  |  |  |  |  |  |  |  |  | inactive |  |  |  |  |  |  |  |  | 
CCCCC/C=C\C/C=C\C/C=C\C/C=C\CCCC(=O)NCC(=O)O | inactive | inactive | inactive | 44.7 µM (active) | inactive | inactive |  | inactive | inactive | inactive |  | inactive | inactive |  | inactive | inactive | inactive |  | inactive | 28.2 µM (active)
COP(=S)(OC)Oc1ccc(S(=O)(=O)N(C)C)cc1 |  |  |  |  |  |  |  |  |  |  | inactive |  |  |  |  |  |  |  |  | 
NCCc1ccc(O)cc1 | inactive | inactive | inactive | inactive | inactive | inactive | inactive | inactive | inactive | inactive |  | inactive | inactive | 1.31% | inactive | inactive | inactive | inactive | inactive | 
Cc1ncsc1CCCl | inactive | inactive | inactive | inactive | inactive |  |  | inactive |  | inactive | inactive | inactive | inactive |  | inactive |  |  | inactive | inactive | 

Source: PubChem BioAssay (NCATS)
